Source: paper PMC4336329 (PLoS ONE, 2015)
About 14,000 (4.5%) of roughly 310,000 compounds showed an effect of 50% or more. Effects have a minus sign here. The sample as a whole holds a higher share of strong results than the screen did.

Molecular target: human ether-à-go-go-related gene (hERG) potassium channel (human, UniProt Q12809)
Experiment: primary screen, population patch clamp on CHO cells stably expressing hERG; higher = less effect of the substance
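Note: peak tail current of the secondary pulse compared with the same well before compound.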

Chain of human ether-à-go-go-related gene (hERG) potassium channel (Q12809 whole entry, looked up): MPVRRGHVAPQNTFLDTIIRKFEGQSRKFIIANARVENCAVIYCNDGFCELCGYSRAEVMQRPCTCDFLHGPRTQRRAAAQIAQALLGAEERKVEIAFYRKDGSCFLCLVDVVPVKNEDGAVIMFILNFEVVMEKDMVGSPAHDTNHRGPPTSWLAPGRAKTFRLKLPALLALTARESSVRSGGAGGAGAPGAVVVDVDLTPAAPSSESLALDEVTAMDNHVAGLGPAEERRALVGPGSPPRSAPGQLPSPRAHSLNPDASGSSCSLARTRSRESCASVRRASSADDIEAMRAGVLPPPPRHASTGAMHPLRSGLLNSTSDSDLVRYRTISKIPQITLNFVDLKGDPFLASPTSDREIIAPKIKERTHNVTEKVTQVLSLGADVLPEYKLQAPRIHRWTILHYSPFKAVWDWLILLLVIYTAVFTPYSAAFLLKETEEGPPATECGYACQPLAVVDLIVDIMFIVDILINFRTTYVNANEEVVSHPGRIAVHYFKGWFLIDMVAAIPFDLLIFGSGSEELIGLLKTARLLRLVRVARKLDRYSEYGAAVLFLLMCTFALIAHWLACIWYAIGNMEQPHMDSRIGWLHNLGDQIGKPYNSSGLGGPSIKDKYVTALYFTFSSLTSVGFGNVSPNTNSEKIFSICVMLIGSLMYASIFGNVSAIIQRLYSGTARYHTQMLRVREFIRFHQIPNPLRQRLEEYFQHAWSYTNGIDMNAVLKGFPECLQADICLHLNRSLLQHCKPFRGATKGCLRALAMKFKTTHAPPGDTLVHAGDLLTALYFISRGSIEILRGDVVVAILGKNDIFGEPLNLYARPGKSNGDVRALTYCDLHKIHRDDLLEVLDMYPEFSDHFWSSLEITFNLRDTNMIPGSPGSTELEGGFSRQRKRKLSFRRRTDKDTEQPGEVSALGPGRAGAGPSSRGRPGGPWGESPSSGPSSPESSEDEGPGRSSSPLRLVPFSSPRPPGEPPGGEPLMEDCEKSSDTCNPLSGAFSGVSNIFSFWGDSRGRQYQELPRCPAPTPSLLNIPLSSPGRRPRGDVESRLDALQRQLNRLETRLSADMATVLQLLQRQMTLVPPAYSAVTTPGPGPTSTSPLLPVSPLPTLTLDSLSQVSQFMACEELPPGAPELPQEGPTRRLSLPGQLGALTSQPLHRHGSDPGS

SMILES | hERG current change (%, negative = inhibition) at 10uM [%]
Cl.O=C(COc1ccc(Cl)cc1)NC1CN2CCC1CC2 (centres unmarked) | -35.1
CCN1CCCC1CNC(=O)c1cc(N)ccc1OC.O.O=C(O)C(=O)O (centres unmarked) | 13.5
CC1(c2ccc(OC(F)F)cc2)NC(=O)N(CC(=O)Nc2ccc(S(N)(=O)=O)cc2)C1=O (centres unmarked) | 1.64
CCOC(=O)c1nc(C)n(-c2cc(OC)c(Cl)cc2Cl)n1 | 5.95
O=C(CCCN1CCC(NC(=O)c2ccccc2)CC1)c1ccc(Cl)cc1 | -77.8
CCOC(=O)C1(CCCc2ccccc2)CCN(C(=O)C2CCCN(C(N)=O)C2)CC1 (centres unmarked) | -72.4
COc1cc2ccccc2cc1C(=O)N(CCN(C)C)c1nc2ccc(C)cc2s1.Cl | -11.2
CCC(C)c1ccc(OCCN2CCCC2)cc1 (centres unmarked) | -15.4
Cc1ccc(NC(=O)CSc2nc(=O)n(CCCN3CCOCC3)c3c2CCCC3)c(C)c1 | -36.7
COc1ccc(C(C(=O)NCc2ccc(F)cc2)N(Cc2cccnc2)C(=O)c2snc(C(N)=O)c2N)cc1 (centres unmarked) | -62
CCOC(=O)c1ccc(-c2ccc(CO)o2)cc1 | -6.44
COc1ccc(S(=O)(=O)N2CCN(C(=O)[C@H](Cc3ccccc3)NC(=O)c3ccco3)CC2)cc1 | -28.6
O=C(OCC1OC(Oc2ccc(O)cc2)C(O)C(O)C1O)c1ccccc1 (centres unmarked) | 14.5
O=C(c1ccc(N2CCCC2)c([N+](=O)[O-])c1)N1CCN(c2ccccn2)CC1 | -21.8
CCC(C)N1C(=S)SC(C)(C)C1N(O)C(=O)NC1CCCCC1 (centres unmarked) | 9.19
COc1ccc(-c2n[nH]c3c2C(c2ccc(OC)c(OC)c2)N(c2ccccc2)C3=O)cc1 (centres unmarked) | 3.73
Cc1cc(C)c2nc(N3CCC(C(=O)NCCCN4CCCCC4)CC3)sc2c1 | -37.2
N#C/C(=C\c1cccc(OCC(=O)O)c1)c1nc2ccccc2[nH]1 | 19.6
CC(NC(=O)C1CCN(S(=O)(=O)c2ccc3c(c2)NC(=O)CO3)CC1)c1ccccc1 (centres unmarked) | -7.39
CCOCCCn1c(SCC(=O)Nc2cc(OC)ccc2OC)nc2ccccc2c1=O | -55.7
Cc1ccc(C)c(OCCC(=O)OCC(=O)c2c(N)n(C)c(=O)n(C)c2=O)c1 | -55.5
N#C/C(=C/Nc1ccccc1)c1ccsc1 | 7.85
O=C(c1cc(F)ccc1F)C1CCCN(C(=O)c2ccc3nccnc3c2)C1 (centres unmarked) | -50.2

SMILES | hERG current change (%, negative = inhibition) at 10uM [%]
O=S(=O)(N1CCCCC1)N1CCN(c2cc(Cl)ccc2Cl)CC1 | 15.2
Cc1csc(SCC(=O)Nc2nnc(C)s2)n1 | 15
O=C(O)c1ccc2c(c1)C1C=CCC1C(c1cc3c(cc1Br)OCO3)N2 (centres unmarked) | 21.2
COc1cccc(NC(=O)N2CCOCC2)c1 | -14.8
Cc1cc(C(=O)COc2ccccc2[N+](=O)[O-])c(C)n1-c1cccc(S(=O)(=O)N2CCOCC2)c1 | -9.82
N#Cc1ccsc1NC(=O)CN1CCCCC1 | -5.6
CCCCc1nnc(NC(=O)C2CCN(c3ncnc4sc(C)c(C)c34)CC2)s1 | 16.6
O=C(N/N=C/c1ccncc1)c1cc(-c2ccc(Br)s2)[nH]n1 | -12.4
Cc1ccccc1C(O)(Cc1ccccc1)C1CN2CCC1CC2.Cl (centres unmarked) | -55.2
CCOC(=O)CC(NC(=O)c1cc2cc(Br)ccc2oc1=O)c1cccc([N+](=O)[O-])c1 (centres unmarked) | -27.5
COCCCNC(=O)c1ccc(CS(=O)(=O)c2cccc(C(F)(F)F)c2)o1 | -8.62
CC(=O)N1CCN(C2=Nc3cccc4cccc2c34)CC1 | -46
CCCN(CC(=O)Nc1ccccc1OC)C(=O)CCNC(=O)c1ccccc1OC | -2.16
CN(c1ccccc1)S(=O)(=O)c1cccc(NC(=O)Cn2cnc3ccccc3c2=O)c1 | -48.3
O=C(NNC(=S)NC(=O)c1ccccc1)c1cccc([N+](=O)[O-])c1 | 22.8
O=C(NCc1ccc(Cl)s1)C1CCC(=O)N(CCc2ccccn2)C1 (centres unmarked) | -10.1
CN(C)S(=O)(=O)c1ccc(Cl)c(NC(=O)CN2CCCC2)c1 | 11.5
CCN(CC)CCNCc1cc(Cl)ccc1OCc1ccccc1F.Cl | -72.8
O=S(=O)(Nc1ccc(-c2ccc3nncn3n2)cc1)c1cccc(F)c1 | 18.1
COc1cc(NC2c3ncccc3C(=O)N2Cc2ccco2)cc(OC)c1 (centres unmarked) | -0.0378
COc1ccc(/C=N\N=C(N)N)cc1.O=[N+]([O-])O | -1.01
COc1ccc(CCN2C(=O)CC(N3CCN(S(=O)(=O)c4ccccc4)CC3)C2=O)cc1 (centres unmarked) | -18.7
COc1ccc(S(=O)(=O)N2CCN(C(=O)c3ccc(C)o3)CC2)cc1 | -5.16

SMILES | hERG current change (%, negative = inhibition) at 10uM [%]
CCc1nn(CC(=O)NCCCN(Cc2ccccc2)C(C)C)c(=O)c2cc3sccc3n12 | -43.8
Cn1c(CSCc2ccc(F)cc2)nnc1SCC(=O)N1CCN(c2ccccc2)CC1 | -70.7
CCN1CCN(C(=O)C(NS(=O)(=O)c2ccc3nc(C)sc3c2)C(C)C)CC1 (centres unmarked) | 0.194
CC(C)(C)OC(=O)N1CCC[C@H]1c1nnc(SCc2ccccc2Cl)o1 | -5.07
COc1ccc(OC)c(/C=C/C(=O)N(C)CC(=O)Nc2ccc(C)cc2)c1 | -18.3
C[N+](C)(C)CCN(Cc1ccc(Cl)cc1)c1ccccn1.[I-] | -14.4
Cc1ccc(CSCC(=O)NCCc2ccccc2)cc1 | -3.13
CCCNC(=O)C1CCN(S(=O)(=O)c2cccc3nonc23)CC1 | -3.97
Cn1c(C(=O)OCC(=O)NCc2cccs2)cc2sccc21 | 3.37
Cc1noc(C)c1CSc1nnc(-c2ccccc2)n1Cc1ccco1 | -21.9
COc1cccc(C(C(=O)NCC2CCCO2)N(C(=O)Cn2nnc3ccccc32)c2ccc(NC(C)=O)cc2)c1OC (centres unmarked) | 6.49
COc1ccc(CN(C)C(=O)c2cc(S(=O)(=O)N3CCOCC3)ccc2N2CCCC2)cc1 | -35.2
Cn1c(=O)cc(OCC(=O)N2CCN(Cc3ccc4c(c3)OCO4)CC2)c2ccccc21 | -33.4
Cc1ccc2oc(C(=O)N3CCN(Cc4nccn4C)CC3)c(C)c2c1 | -41.3
O=C(Nc1cc(C(=O)N2CCCC2)ccc1N1CCCC1)c1ccccc1 | -75.6
CCN(CC)S(=O)(=O)c1ccc(-c2cn3cc(Cl)ccc3n2)cc1 | 2.07
COc1ccc(CNS(=O)(=O)c2cc(-c3cc(C)no3)ccc2OC)cc1OC | 2.57
O=C(N/N=C/c1cc(Br)cc(Br)c1O)c1ccncc1 | 15.6
Cc1ccc2c(Cl)c(C(=O)NCc3cccnc3)sc2c1 | -46.4
Cc1ccc(NC(=O)CN(C)C(=O)Cc2ccc(Cl)c(Cl)c2)cc1 | 11.8
CS(=O)(=O)Nc1ccc(C2=NN(S(C)(=O)=O)C(c3ccc4nccnc4c3)C2)cc1 (centres unmarked) | -32.8
COc1ccc(OC)c(C2=Nn3c(nnc3-c3ccncc3)SC2)c1 | -24.3
CC(=O)N1c2ccc(S(=O)(=O)N3CCCC3C(=O)NCc3ccc(Cl)cc3)cc2CC1C (centres unmarked) | -62.9

SMILES | hERG current change (%, negative = inhibition) at 10uM [%]
CCCNC(=O)CN(C)S(=O)(=O)c1c(C)cc(C)cc1C | 6.62
COc1ccc(C(=O)N2CCN(c3cnn(-c4ccccc4)c(=O)c3Cl)CC2)cc1 | -71.3
COc1ccc(N2CCN(Cc3cc(=O)oc4cc(C)c(Cl)cc34)CC2)cc1 | 8.44
CCOC(=O)c1cnc(COc2ccccc2Cl)[nH]c1=O | 16
CC(C)Cc1nnc(NC(=O)C2CCN(C(=O)c3ccc(Cl)cc3)CC2)s1 | -29.2
CCn1c(=O)cc(SCC(=O)NCCCN2CCN(c3ccc(F)cc3)CC2)c2ccccc21 | -46
CCN(CC)C(=O)CSc1nc2cc3c(cc2c(=O)n1Cc1ccc(OC)cc1)OCO3 | 12.1
CN(Cc1ccc(F)cc1)C(=O)c1ccc(NS(=O)(=O)c2ccc3[nH]c(=O)[nH]c3c2)cc1 | 12.1
CCCn1c(NCc2cccc(OC)c2O)nc2ccccc21 | -18.1
CCn1c(=O)cc(OCC(=O)Nc2ccccc2N2CCN(C)CC2)c2ccccc21 | -58.3
Cc1csc2ncnc(NC3CCN(Cc4ccccc4)CC3)c12 | -65.5
CCN1CCN(CCOc2cccc(Oc3ccccc3)c2)CC1.O=C(O)C(=O)O | -61.1
CCOC(=O)CNC(=O)N(CCOC)CC1CCCN(C2Cc3ccccc3C2)C1 (centres unmarked) | -28.5
C#CCOCCOCCOCCNc1nc(N2CCN(C(=O)CCCCCCCCCCNC(=O)[C@H](CO)n3cc(CCCSC)nn3)CC2)nc(N2CCN(C(=O)CCCCCCCCCCNC(=O)[C@H](CO)n3cc(CCCSC)nn3)CC2)n1 | 4.57
CCN(CC)CCOC(=O)C(Cc1cccc2ccccc12)CC1CCCO1.O=C(O)C(=O)O (centres unmarked) | -53.8
COc1ccc(-c2[nH]ncc2/C=N\NC(=O)c2ccc(C(C)(C)C)cc2)cc1OC | -9.5
Cc1ccc(OCC(=O)N2CCC(N3CCCCCC3)CC2)cc1 | -28.3
Cc1ccc(OCC(=O)N2CCN(C(=O)CCC3CCCC3)CC2)cc1 | -54.3
O=C(O)CCC(=O)NC1CCCCC1 | 6.89
COCCNC(=O)c1cc(-c2ccc(OC)c(OC)c2)on1 | -1.95
